An excerpt weighted towards active compounds, which were near 3.4% of everything screened.
MITF TRPM1 HTS: increases MITF-driven TRPM1 promoter luciferase signal. SK-MEL-5 TRPM1-promoter luciferase, 24 h; % of positive control, neutral wells = 0. activation, % at 12.5 µM. actives 0.75% (n = 300,000);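 active = mean activation of at least 80% with every replicate also reaching 80%; inconclusive = mean reaches 80% but some replicate falls short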
Wnt bcat act: activates Wnt/beta-catenin signaling in a reporter cell assay | activator, plate reader | activation, % at 9.35 µM | actives 1.2% (n = 300,000); in the data active = activation above about 30%, passing the limit was not always enough; inconclusive = no clear call, values can overlap the other calls
esBAF inh: inhibitors of esBAF chromatin remodeling in mouse ES cells; Bmi1-luciferase knock-in reporter, 24 h; 100% = twice the neutral-well signal; reporter increase, % at 12.5 µM; actives 2% (n = 350,000); AID 602393; in the data active = activation above about 40%; inconclusive = no clear call, values can overlap the other calls;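 note: a rise in the Bmi1 reporter signal indicates esBAF inhibition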
HIV Env fusion: blocks HIV Env-driven cell-cell fusion. HeLa-JRFL Env/CEM21 cell fusion, luciferase. inhibition, % at 12.3 µM. actives 1.1% (n = 360,000);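 active = mean replicate inhibition score of at least 50 and every replicate individually at or above 50; inconclusive = only one of the two criteria met; inactive = mean below 50 and not all replicates reaching 50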
miR122 inh: inhibitors of miR-122 in Huh7 cells. Huh7 miR-122 Renilla luciferase sensor, 48 h; neutral wells = 0, positive control = 100. activation (reporter increase), % at 12.5 µM. actives 0.3% (n = 340,000). AID 602342;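 active = mean replicate activation score at least 90 and every replicate individually at or above 90; inconclusive = only one of the two criteria met; inactive = neither criterion met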;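 note: higher luciferase means less miR-122 activity so hits act as miR-122 inhibitors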
Ring1 derepress: confirmation of esBAF inhibitors: Ring1 de-repression in mouse ESCs | shares compounds with esBAF inh | mouse ESC E14, Ring1 mRNA RT-qPCR fold change | fold change at 33 µM | 550 tested, under 10 active;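 active = Ring1 gene expression raised more than 2-fold over untreated cells in both replicates at either tested dose; inconclusive = only one replicate above 2-fold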;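 note: Ring1 transcript normalised to actin housekeeping signal by TaqMan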
Fgf4 repress: esBAF inhibition confirmed by Fgf4 repression; shares compounds with esBAF inh; mouse ESC E14, Fgf4 mRNA qPCR fold change; active compounds read low; Fgf4 expression fold change at 33 µM; actives 4% (n = 550); AID 743177;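 active = Fgf4 expression under 0.8 fold of control in both repeat measurements at one or both tested doses; inconclusive = under 0.8 fold in just a single repeat measurement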;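 note: Fgf4 transcript normalised to actin in duplex TaqMan qPCR; cells exposed to compound for 24 h before lysis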
esBAF Bmi1 qPCR: de-represses Bmi1 in mouse ESCs, confirming esBAF inhibition; shares compounds with esBAF inh; 550 tested, under 10 active; fold change at 33 µM; mouse ESE14 ES cells, Bmi1 mRNA qPCR fold; active compounds read high; AID 743180;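 active = Bmi1 expression fold change above 6 at either tested concentration, seen in replicate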;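 note: higher fold means more Bmi1 de-repression and stronger esBAF inhibition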
A549 cytotox: cytotoxicity in A549 cells; shares compounds with esBAF inh; plate reader; cell viability change % (negative = cytotoxic), % at 25 µM, hits read low; 550 tested, under 10 active; AID 743188; call rule not given here
HepG2 tox SP: HepG2 cell cytotoxicity at single point. shares compounds with esBAF inh. plate reader; active compounds read low. activity change, negative = inhibition, % at 25 µM. actives 4% (n = 550); in the data active = activity change below about -50%
HEK293 tox SP: kills or reduces viability of HEK293 cells; actives 3% (n = 550); HEK293 cytotoxicity, plate reader; shares compounds with esBAF inh; activity change, negative = inhibition, % at 25 µM, hits read low; in the data active = activity change below about -38%, passing the limit was not always enough
Hits are given with their value; - = inactive; ? = inconclusive; . = no result shown.

SMILES | MITF TRPM1 HTS | Wnt bcat act | esBAF inh | HIV Env fusion | miR122 inh | Ring1 derepress | Fgf4 repress | esBAF Bmi1 qPCR | A549 cytotox | HepG2 tox SP | HEK293 tox SP
C[C@@H]1CN([C@H](C)CO)C(=O)c2cc(NC(=O)CCC(F)(F)F)ccc2O[C@@H](C)CCCCO[C@@H]1CN(C)S(=O)(=O)c1cn(C)cn1 | . | . | - | - | - | . | . | . | . | . | .
Cn1c(C(=O)N/N=C/c2ccccc2)cc2ccccc21 | . | - | 64 | - | - | - | - | - | - | - | -
CCn1c(COc2ccc(OC)cc2)nc2ccccc21 | - | 43 | 61 | - | . | - | - | - | - | - | -
CC(C)(C)C(=O)N1CCN(c2nc3ccccc3s2)CC1 | 122 | - | 64 | - | - | - | - | - | - | - | -
CSCc1nc2sc(C(=O)Nc3nc(C)cs3)c(C)c2c(=O)[nH]1 | - | - | 60 | - | - | - | - | - | - | - | -
COc1ccccc1NC(=O)N1C[C@H]2[C@@H](c3ccccc31)[C@@H](CO)N2C(=O)c1ccccc1 | . | . | - | . | - | . | . | . | . | . | .
CN1[C@H](C(=O)Nc2ccccc2)[C@@H](CO)[C@@H]2Cn3c(ccc(-c4ccc(F)cc4)c3=O)[C@@H]21 | . | . | - | - | . | . | . | . | . | . | .
CCn1c(SCc2ccccc2Cl)nc2ccccc21 | - | - | 57 | . | - | - | - | - | - | - | -
Cn1cccc1C(=O)NC1CCCCCC1 | 96 | - | 64 | - | - | - | - | - | - | - | -
Cc1cc(C(=O)Nc2sc(C)c(-c3ccc(F)cc3)c2C(N)=O)no1 | - | . | 78 | . | . | - | - | - | - | - | -
COc1ccc2nc(C(c3ccc(C)cc3)n3c(-c4ccccc4Br)nc4ccccc43)[nH]c2c1 (stereo unspecified) | . | - | ? | - | - | - | - | - | - | - | -
O=C(C[C@@H]1CC[C@H]2[C@@H](COC[C@H](O)CN2C(=O)Cc2ccccc2)O1)NC1Cc2ccccc2C1 | . | . | - | - | - | . | . | . | . | . | .
O=C(Nc1ccc(F)cc1)N[C@@H]1CC[C@@H](CCn2cc(-c3ccccc3F)nn2)O[C@@H]1CO | . | . | - | - | . | . | . | . | . | . | .
C=CCNc1nc(NCc2ccc(NC(C)=O)cc2)c2sc(-c3ccccc3)cc2n1 | . | - | 66 | - | - | . | . | . | -69 | -88 | -121
Cc1ccc(OCc2cc(C(=O)N3CCCCCCC3)no2)cc1C | - | - | - | - | - | . | . | . | . | . | .
C[C@@H]1CCCCO[C@@H](CN(C)Cc2ccccc2)[C@@H](C)CN([C@@H](C)CO)C(=O)c2cc(NC(=O)Nc3ccccc3)ccc2O1 | . | . | - | - | - | . | . | . | . | . | .
C[C@@H]1CCCCO[C@H](CN(C)C(=O)Nc2ccccc2)[C@H](C)CN([C@@H](C)CO)C(=O)c2cc(NC(=O)c3ccncc3)ccc2O1 | . | . | - | - | - | . | . | . | . | . | .
CCNc1nc(NCC)nc(N/N=C/c2ccc(OC)cc2)n1 | . | - | . | - | - | . | . | . | . | . | .
C=CCn1cccc(C(=O)Nc2ccc(Cl)cc2)c1=O | 82 | - | 63 | - | - | - | - | - | - | - | -
CCOc1ccc(C(=O)NC2=NCCS2)cc1 | . | - | . | - | . | . | . | . | . | . | .
CC(=O)N(C)C[C@H]1Oc2cc(C#Cc3ccc(F)cc3)ccc2S(=O)(=O)N([C@@H](C)CO)C[C@H]1C | . | . | - | . | - | . | . | . | . | . | .
Cc1ccc(C(=O)CN2C(=O)NC3(CCCCCC3)C2=O)c(C)c1 | 115 | - | 80 | - | . | - | - | - | - | - | -
COc1ccc(S(=O)(=O)Nc2ccc3c(c2)C(=O)N([C@H](C)CO)C[C@@H](C)[C@H](CN(C)Cc2ccc4c(c2)OCO4)OCCCC[C@H](C)O3)cc1 | . | . | - | - | - | . | . | . | . | . | .
Nc1cc2c(cc1Cl)-c1ccccc1C2 | - | - | 108 | - | - | - | - | - | - | - | -
O=C(CSc1n[nH]c(-c2ccccc2)n1)N1CCCC1 | - | - | - | - | - | . | . | . | . | . | .
SMILES | MITF TRPM1 HTS | Wnt bcat act | esBAF inh | HIV Env fusion | miR122 inh | Ring1 derepress | Fgf4 repress | esBAF Bmi1 qPCR | A549 cytotox | HepG2 tox SP | HEK293 tox SP
CC(c1ccccc1)c1nnc(NC(=O)Nc2ccccc2F)s1 (stereo unspecified) | ? | - | 80 | - | - | - | - | - | - | - | -
Cc1ccccc1CNC(=O)Nc1cccs1 | - | . | - | . | . | . | . | . | . | . | .
C[C@H]1CN([C@@H](C)CO)C(=O)Cc2cc(NC(=O)c3ccncc3)ccc2O[C@@H]1CN(C)S(C)(=O)=O | . | . | - | - | - | . | . | . | . | . | .
O=C(C[C@@H]1C[C@@H]2c3cc(NC(=O)CC4CC4)ccc3O[C@@H]2[C@@H](CO)O1)NCC1CC1 | . | . | - | ? | - | . | . | . | . | . | .
COCC#Cc1cnc2c(c1)C(=O)N([C@@H](C)CO)C[C@H](C)[C@@H](CN(C)C(C)=O)O2 | . | . | - | - | - | . | . | . | . | . | .
CC(C)C(=O)N1CCN(c2nc3ccc(Cl)cc3s2)CC1 | - | - | 80 | - | - | - | - | - | - | - | -
O=C(c1cc2c(s1)-c1ccccc1OC2)N1CCCC1 | - | 55 | 76 | - | - | - | - | - | - | - | -
COC(=O)C[C@H]1CC[C@@H]2[C@@H](COc3ccc(NC(=O)c4cccc(Cl)c4)cc3C(=O)N2C)O1 | . | . | - | - | . | . | . | . | . | . | .
COc1ccc(C(=O)N=c2sc3ccccc3n2C)cc1OC | - | 43 | 73 | - | - | - | - | - | - | - | -
CCN(C(=O)c1cccs1)c1nnc(-c2ccncc2)s1 | - | - | 58 | - | - | - | - | - | - | - | -
Cc1nc(-c2ccc(Cl)cc2)sc1C1(C)CC(c2cccnc2)=NO1 (stereo unspecified) | - | - | 77 | - | - | - | - | - | - | - | -
COc1ccc(OCc2cc(C(=O)NC(C)Cc3cnccn3)no2)c(Cl)c1 (stereo unspecified) | - | - | 61 | - | . | - | - | - | - | - | -
COC(=O)[C@]1(Cc2ccccc2)N[C@H](CN(C)C(=O)Nc2ccc(C(F)(F)F)cc2)[C@@H]2C(=O)N(Cc3ccccc3)C(=O)[C@@H]21 | - | - | - | - | - | . | . | . | . | . | .
CSc1ccccc1NC(=O)c1ccc(N2CCCC2=O)cc1 | - | - | 73 | - | . | - | - | - | - | - | -
CN(C)c1ccc(-c2csc(C(O)c3ccccc3)n2)cc1 (stereo unspecified) | . | - | 61 | - | - | - | ? | - | - | - | -
